Peg3 promoter: Peg3 promoter activity inhibition; HeLa PEG-Prom luciferase reporter, luminescence, overnight; inhibition, % at 20 µM; 360,000 tested, 1.7% active;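 active = inhibition of at least 50% at 20 µM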
EBV LMP1 NFkB: reduces LMP1-driven NF-kappaB luciferase signal | LMP1-induced NF-kappaB luciferase reporter cells, luminescence | inhibition, % at 12.5 µM | 350,000 tested, 0.69% active; in the data active = inhibition above about 41%; inconclusive = no clear call, values can overlap the other calls;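 note: 0% = neutral control wells and 100% = reference inhibitor control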
TWEAK Fn14 block: blocks TWEAK-Fn14 interaction in a reporter cell assay; TWEAK-stimulated Fn14 reporter cells, luciferase luminescence, 8 h; inhibition, % at 10 µM; 360,000 tested, 2% active; AID 1159606; in the data active = inhibition above about 50%
TROY signal inh: TROY signaling inhibition. Q293 LMP1-TROYcd NF-kB luciferase reporter, 4 h. 360,000 tested, 0.98% active. inhibition, % at 10 µM. AID 1347056;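 active = compounds whose plate-normalised and pattern-corrected inhibition of the luciferase reporter signal at the single screening dose is 50% or more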
TRPM1 prom inh: reduces MITF-dependent TRPM1 promoter luciferase signal; inhibition, % at 12.5 µM; SK-MEL-5 TRPM1 promoter luciferase, 24 h; 330,000 tested, 0.83% active;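 active = mean inhibition across replicates of 60% or more, whatever share of single replicates reaches that level; inconclusive = some that reach 60%, reason not given; inactive = mean inhibition across replicates below 60%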
Shn3 3UTR inh: inhibitors of Schnurri-3 3'UTR reporter in osteoblasts; Clone20 osteoblast Shn3 3'UTR firefly luciferase, 24 h; inhibition, % at 12.5 µM; 360,000 tested, 0.52% active;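 active = mean inhibition of at least 75% with every replicate also reaching 75%; inconclusive = mean inhibition at least 75% but some replicate below; inactive = mean inhibition below 75%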;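 note: 0% = median of neutral control wells and 100% = pilot-screen positive control compound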
* marks the source's active call; other numbers are inactive results; ? = inconclusive; . = no result shown. Only some compounds are listed: those with a hit (about 4.1% of all), similar ones and a draw of the others.

SMILES	Peg3 promoter	EBV LMP1 NFkB	TWEAK Fn14 block	TROY signal inh	TRPM1 prom inh	Shn3 3UTR inh
OCC[n+]1c2ccccc2nc2ccc(N3CCOCC3)cc21	13.3	.	8.4	6.7	.	-0.5
O=[N+]([O-])c1ccc(N2CCCC(C(F)(F)F)C2)c2ccncc12 (configuration not stated)	2.5	14.0	37.7	35.5	13.4	76.5
COc1ccccc1-n1c(-c2ccccc2Br)nc2ccccc2c1=O	17.9	2.4	17.3	-9.8	-9.1	6.3
Cc1ccc(-c2cc(-c3ccc(C)cc3)[n+](-c3ccc(C(=O)[O-])cc3)c(-c3ccc(C)cc3)c2)cc1	-8.3	-1.4	0.8	-7.3	11.8	-19.2
CC(C)C(NC(=O)C(C(C)C)N(C)C)C(=O)N(C)C(C(=O)N1CCCC1C(=O)N1CCCC1C(=O)NCc1ccccc1)C(C)C (configuration not stated)	-3.5	4.8	4.7	16.9	64.6*	-15.2
Cc1c(-c2cccc(Cl)c2)nc2ccccc2c1C(=O)N1CCC2(CC1)OCCO2	22.2	-12.1	-1.8	8.4	11.5	12.6
N/C(=N\[N+](=O)[O-])N1CCN(C(=O)OC2CCCC2)CC1	13.1	-3.5	13.6	22.4	3.2	5.5
O=c1c2ccc(Cl)cc2[nH]c(=S)n1-c1cccnc1	5.5	2.3	1.3	-15.1	11.2	18.3
Cn1cccc1/C=C1/C(=O)NC(=O)N(Cc2ccc(F)cc2)C1=O	23.2	11.3	-22.9	26.4	16.9	24.5
COC(=O)[C@]12OC[C@]34C([C@@H](O)[C@@H]1O)[C@]1(C)CC(=O)C(O)=C(C)[C@@H]1C[C@H]3OC(=O)[C@H](O)[C@@H]24 (some centres not stated)	28.2	15.6	95.2*	78.7*	71.2*	-8.2
O=CC(Br)P(=O)(N1CCOCC1)N1CCOCC1 (configuration not stated)	5.8	.	0.9	-21.8	.	9.6
CCCS(=O)(=O)N1CCCC(C(=O)N2CCC3(CC2)OCCO3)C1 (configuration not stated)	1.2	-0.9	4.5	-2.9	8.4	3.4
Cc1nc2ccc(Cl)cc2c(=O)n1-c1ccccc1Cl	18.1	4.5	11.8	-10.0	7.2	9.1
O=[N+]([O-])c1ccc(NCc2ccc(Cl)cc2)c2ccncc12	31.8	5.7	50.6*	43.4	29.0	42.6
O=c1[nH]c(CN2CC=C(c3ccccc3)CC2)nc2cc(C(F)(F)F)ccc12	-20.6	44.1*	11.1	1.7	-4.1	15.7
O=C(c1cn(Cc2ccccc2)c2ccccc12)N1CCCCC1	4.0	-8.2	28.7	2.9	2.7	12.5
O=C(N/N=C/C1C(=O)NC(=S)N(c2ccccc2)C1=O)c1cc(Br)c(O)c(Br)c1 (configuration not stated)	13.0	51.6*	3.5	-21.4	5.1	-14.4
COc1ccc(O)c2c(=O)c3c(OC)cc4c(c3oc12)C1C=COC1O4 (configuration not stated)	20.4	64.5*	-26.1	-14.9	25.3	12.3
Cc1ccc(-c2cc(-c3ccccc3)cc(-c3ccccc3)[n+]2-c2ccccc2)cc1	99.5*	32.1	103.8*	84.3*	103.3*	97.8*
CN1CCN(C(=O)COc2ccc(-c3nc4ccccc4s3)cc2)CC1	-26.8	59.3*	52.1*	1.0	14.9	19.5
NC(=O)c1ccc(N)nc1	8.5	0.2	-3.8	3.8	16.1	71.7
C=CCn1c(O)c(C(C)=NCc2cc(OC)cc(OC)c2)c(=O)[nH]c1=O	53.8*	20.8	17.3	-3.8	32.5	71.8
CCCCCCCCCCCCCCCC[N+](C)(C)C	95.3*	16.2	-20.5	25.0	25.2	94.5*
CCCCCC[N+](=O)[O-]	-6.3	-2.7	4.9	-4.8	6.8	-3.6
C=C(C)[C@@]12OC3(c4ccccc4)O[C@@H]1C1[C@@H]4O[C@]4(CO)[C@@H](O)[C@]4(O)C(=O)C(C)=C[C@H]4[C@@]1(O3)[C@H](C)[C@H]2OC(=O)/C=C/C=C/c1ccccc1 (some centres not stated)	99.8*	-168.8	-76.0	-239.1	9.2	-11.8
SMILES	Peg3 promoter	EBV LMP1 NFkB	TWEAK Fn14 block	TROY signal inh	TRPM1 prom inh	Shn3 3UTR inh
O=c1[nH]c(O)c(N=Nc2ccc3c(c2)OCCO3)c(=O)[nH]1	-31.7	36.3	90.7*	87.6*	51.6	37.4
Cn1nc(-c2ccc(OCC(=O)N3CCN(Cc4ccccc4)CC3)cc2)c2ccccc2c1=O	36.6	20.8	20.7	26.6	10.2	89.0*
O=C(Cc1ccccc1)OCC(=O)N1CCN(S(=O)(=O)c2ccc(Cl)cc2)CC1	-19.9	-1.1	6.6	-3.8	-1.4	13.8
COc1cc2c(c(OC)c1OC)-c1ccc(O)cc1C(NC(C)=O)CC2 (configuration not stated)	-37.9	-4.5	-41.5	6.1	61.3*	25.1
O=C(c1ccco1)c1cn(Cc2ccccc2)c2ccccc12	-12.4	-4.7	101.5*	-26.0	-17.5	0.8
CCC(C)NC(=O)c1c(N)n(Cc2ccc3c(c2)OCO3)c2nc3ccccc3nc12 (configuration not stated)	38.5	-4.6	16.4	57.2*	-0.8	-7.8
O=P(Oc1ccccc1)(Oc1ccccc1)c1ccccc1	14.6	-5.1	-13.9	-5.5	-0.3	-0.1
CCC(=O)[C@@H](C)[C@@H](O)[C@H](C)C[C@@H](C)C1OC(=O)C[C@@]2(O)CC=C(C)C(O2)C(C)=CCCC[C@H](O[C@H]2C[C@@H](OC(N)=O)[C@H](O)[C@@H](C)O2)C=C[C@H](C)C[C@H]1C (some centres not stated)	.	.	88.9*	29.1	.	.
CC1OC(OC2C=C3CCC4C(CCC5(C)C(c6ccc(=O)oc6)CCC45O)C3(C)CC2)C(O)C(OC2OC(CO)C(O)C(O)C2O)C1O (configuration not stated)	97.7*	89.2*	85.8*	40.4	71.8*	-4.2
Fc1ccc(C(OCCN2CCCC2)c2ccc(F)cc2)cc1	-7.9	?	6.1	-22.2	-13.1	5.5
CCN1CCC2(CC1)NC(CO)(CO)CO2	14.3	1.1	14.0	6.7	-13.6	-15.5
CN1CCN(Cc2nc3ccccc3n2C)CC1	4.4	-0.2	9.1	14.5	6.2	2.2
c1ccc(CCCN2CCN(CCOC(c3ccccc3)c3ccccc3)CC2)cc1	25.9	82.4*	-4.0	7.5	-23.0	-4.8
CCCN1CCC2(CC1)NC(CO)(CO)CO2	8.8	-4.3	81.6*	.	4.2	-7.5
COC(=O)C1=C(c2c(C)noc2C)C[C@@H]2CC[C@H]1N2C(=O)NCCCOC(C)C	-17.6	2.3	3.7	-1.9	0.7	-6.9
N[C@@H](Cc1ccccc1)C(=O)N1C[C@H]2C[C@@H](C1)c1cccc(=O)n1C2	6.2	39.1	-4.2	-2.3	-5.2	-13.1
COC(=O)C1=C(c2cccc(C#N)c2)C[C@@H]2CC[C@H]1N2C(=O)NCC1CC1	-1.8	-2.3	7.9	-10.5	1.4	-12.3
CCOC(=O)c1cccc(-[n+]2c(-c3ccccc3)cc(-c3ccccc3)cc2-c2ccccc2)c1	26.5	5.1	24.0	-3.2	68.0*	-2.1
CCOC(=O)c1ccc(-[n+]2c(-c3ccccc3)cc(-c3ccccc3)cc2-c2ccccc2)cc1	.	37.8	.	.	76.9*	.

Assay outcomes: PubChem BioAssay, several laboratories
